Common to all, as to test: NCI-60 one-dose screen, 48 h (100 = growth as untreated, 0 = no growth, -100 = all killed)
What all share (conditions): 10 µM unless noted

Test [1] deals with HCT-15 colon.
The subject of test [2] is HT29 colon.
The subject of test [3] is SNB-75 CNS.
Test [4] relates to SNB-19 CNS.
The test system of test [5] is U251 CNS.
The test system of test [6] is PC-3 prostate.
In test [7] the test system is SK-MEL-5 melanoma.
Test [8] relates to UACC-62 melanoma.
Test [9] has as its system LOX IMVI melanoma.
For test [10], the system named is SK-MEL-28 melanoma.
The subject of test [11] is SK-MEL-2 melanoma.
Test [12] deals with EKVX NSCLC.
In test [13] the test system is SN12C renal.
In test [14] the test system is UO-31 renal.
In test [15] the test system is TK-10 renal.
Test [16] deals with ACHN renal.
In test [17] the test system is CAKI-1 renal.
Test [18] deals with A498 renal.
The test system of test [19] is CCRF-CEM leukemia.
Test [20] deals with MOLT-4 leukemia.

Results on eight compounds are retold here after PubChem BioAssay (NCI).

The panel holds about 83,000 compounds, 20% with a hit somewhere; the sample as a whole holds those more often.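 A percent growth of 40 corresponds to 60% growth inhibition; 0 means no net growth; -100 means all cells died. Active threshold: below 10.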 Values without a mark were called inactive. Activity calls are given as the source filed them.

Turning to `CCN(CC)c1ccc(/C=N\NC(=O)c2cccc(Nc3ccnc(C(F)(F)F)c3)c2)c(O)c1`, the growth in [1] is 28.7%; in test [2], 11.7%; in test [3] it was 34.7%; in test [4] it was 15.9%; in test [5], 13.1%; in test [6] it was 18.9%. For the same compound, the growth in test [7] was -52.2% (active); in test [8], -12.2% (active); in [9], -6.15% (active); in test [10], 64.8%; in test [11], 87.5%; in [12] it was 26.6%. Further, the growth in test [13] was 18.2%; in test [14], 7.3% (active); in [15], 42.8%; in test [16] it was 12.1%; in test [17], 55.6%; in test [18], 53%. In addition, the growth in test [19] is 15.7%; in test [20] it was 77.5%.

With `C=C1C(=O)O[C@H]2[C@H]1CC/C(COC(=O)c1cc3cc(F)ccc3[nH]1)=C\CC[C@@]1(C)O[C@@H]21`, the growth in [1] was -59.8% (active); in [2], -53.6% (active); in [3], -35.3% (active); in [4] it was -10.2% (active); in [5], -86% (active); in test [6], -75.2% (active). The growth in test [7] is -94.5% (active); in test [8], -71.9% (active); in test [9], -87.2% (active); in [10], -77.4% (active); in test [11], -69% (active); in test [12], -78.1% (active). For the same compound, the growth in test [13] was -42% (active); in test [14] it was -88.1% (active); in [15], -94.9% (active); in test [16], -88.5% (active); in test [17] it was -90.8% (active); in [18], -40.2% (active). For the same compound, the growth is -31.9% (active) in test [19] and -16.2% (active) in test [20].

In the case of `CCOC(=O)Cn1c(=O)c2c3ccccc3n(C)c2n2nnc(-c3ccccc3)c12`, the growth was 114% in [1]; 89.1% in [2]; 105% in [3]; 115% in test [4]; 87.8% in test [5]; 76.1% in test [6]. Moreover, the growth in test [7] is 74.1%; in [8], 72.8%; in test [9], 86.2%; in [10], 86.6%; in test [11], 97.1%; in test [12], 85.8%. Further, the growth in test [13] was 81.8%; in [14], 81.2%; in [15] it was 129%; in [16] it was 91.8%; in test [17] it was 81.2%; in test [18] it was 134%. Also, the growth in test [19] is 68.4%; in test [20] it was -40.7% (active).

In the case of `CN1CCN(CCCOc2ccc3ncnc(Nc4ccc(Oc5cccc(F)c5)c(Cl)c4)c3c2)CC1`, the growth in test [1] is -3.99% (active); in test [2] it was -25.1% (active); in [3] it was 52.1%; in [4], 34.8%; in [5] it was 8.27% (active); in test [6], 8.64% (active). The growth in test [7] was -96.3% (active); in test [8] it was -31.8% (active); in test [9], -91.6% (active); in [10], -85.9% (active); in test [11], -8.81% (active); in test [12] it was 29.6%. Besides, the growth in [13] is 49.4%; in test [14], 34.2%; in [15] it was 37%; in test [16], -11.3% (active); in test [17], 5.24% (active); in [18], 33.2%. Further, the growth in [19] was -6.61% (active); in test [20] it was -3.25% (active).

As for `Cc1ccccc1CNc1c2ccccc2nc2ccccc12`, the growth in test [1] was 14.6%; in [2] it was 8.87% (active); in test [3], 45.3%; in [4], 27.1%; in test [5], 21.3%; in test [6], 25.6%. Also, the growth in test [7] was 33.9%; in test [8], 46.7%; in test [9], 9.12% (active); in test [10], 58.3%; in test [11] it was 40.2%; in test [12], 38.4%. The growth is 24.3% in test [13]; 15.5% in test [14]; 38.7% in test [15]; 11.6% in test [16]; 25.1% in [17]; -2.25% (active) in test [18]. Moreover, the growth in test [19] is 17.6%; in [20], 8.85% (active).

As for `CC1(C)O[C@H]2OC3CCC(=O)CC3(O)[C@H]2O1` (stereo not given in full), the growth in test [1] is 111%; in test [2], 98.6%; in [3] it was 95.1%; in test [4], 107%; in [5], 96.5%; in test [6] it was 82%. Moreover, the growth is 98.8% in [7]; 107% in test [8]; 96.7% in [9]; 120% in [10]; 102% in test [11]; 112% in test [12]. For the same compound, the growth in [13] is 103%; in test [14], 79.5%; in test [15] it was 97.7%; in test [16], 110%; in test [17], 101%; in [18], 95.1%. In addition, the growth in test [19] was 106%; in test [20], 112%.

Take `FC(F)(F)c1[nH]ncc1-c1nc2c(N3CCCCC3)cc3[nH]ncc3c2c2c1CCCC2`: the growth is 5.17% (active) in test [1]; 1.21% (active) in [2]; -73.8% (active) in test [3]; 7.25% (active) in [4]; 3.57% (active) in test [5]; 0.448% (active) in [6]. Further, the growth in test [7] is -68.2% (active); in test [8], -49.9% (active); in [9] it was -68.9% (active); in [10], -6.99% (active); in test [11], -34% (active); in test [12] it was 13.2%. In addition, the growth in test [13] is 2.49% (active); in [14], -19.6% (active); in [15] it was 1.88% (active); in test [16], 4.67% (active); in test [17] it was 5.43% (active); in test [18], -71.6% (active). Also, the growth is 4.61% (active) in test [19] and -0.165% (active) in test [20].

With `O=C(O)CCCn1c(SCc2c(Cl)cccc2Cl)nc2ccsc2c1=O`, the growth in test [1] was 30.7%; in test [2], 4.21% (active); in test [3] it was -13.8% (active); in [4], 31%; in test [5] it was 18.1%; in test [6] it was 14.5%. Further, the growth in [7] was 16.8%; in test [8] it was 28.3%; in test [9], 28%; in test [10], 57.6%; in [11], 31.3%; in test [12], 52.2%. Also, the growth was 53.3% in test [13]; 37.5% in test [14]; 48% in test [15]; 46.7% in [16]; 30.6% in test [17]; -1.92% (active) in test [18]. Besides, the figures for the growth in test [19] and in test [20] were 19.6% and 21.7%, respectively.
